Laboratory results published in PubChem BioAssay AID1347426 (Functional Genomics Laboratory (NCATS/FGL), 2020).
Out of some 31,000 sequences screened, about 1,400 (4.5%) were called active.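 The calls were made as follows: active = median seed-adjusted z-score above 1 or below -1; inactive = the rest.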 The full list was thinned out, with actives kept by preference.

Test: Novel Modifiers of Survival Motor Neuron (SMN) Protein: Gene Identification via Genome-wide siRNA Screen;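 also: luminescence tracks full-length SMN protein made from the SMN2 reporter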
Settings: HEK293T SMN2-luciferase reporter, siRNA knockdown, 72 h; actives lie on both sides
Procedure, shortened: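 HEK293T cells stably carrying an SMN2 promoter/splicing cassette–luciferase reporter were reverse-transfected with 1 pmol siRNA per well (druggable-genome library, 3 siRNAs per gene) and grown 72 h at 37 °C. Luminescence, normalized to negative-control siRNA and log10-transformed, was scored as MAD.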

Sequence	median seed-adjusted z-score
CAUUCAAUCCGGACCAUUUTT against CYP2J2	0.00659 (inactive)
GUUAGGUAGUAGAAACAAATT against TCFL5	1.52 (active)
GGAGGAUCGUUUAGACAGATT against TCF12	-0.16 (inactive)
GAGUGAUAUGGAUAGUGAATT against TTC18	-1.15 (active)
CCUUACGAAUCAUAAGAUATT against ZNF708	0.0562 (inactive)
GCAAUGAACACCAUCCGAATT against KEAP1	0.207 (inactive)
CGGGAUUUAUAGGCAAUGATT against RNASEH1	-0.0205 (inactive)
GUAUUCCAGCGAAUCCGAUTT against PAK7	-0.202 (inactive)
AACUGGACCUUAAAAAGAATT against POU4F3	0 (inactive)
CCAUGAGUGUGACUCUCAATT against ZNF599	0.0896 (inactive)
GAAGCUUACAGAUUCGAUATT against CNTNAP2	-0.196 (inactive)
UCACAGAGCCUAUUAUUUUTT against PRKY	0.168 (inactive)
GAAUUCACUUCAGAGCAAUTT against LMO4	-0.067 (inactive)
GGAAAGAGAACGAAUCGAATT against PPM1D	-0.66 (inactive)
ACACAGCUGUUGUACCUCATT against MAP4	1.67 (active)
CUACUUUCGAGACUACUUUTT against DGAT2	0.195 (inactive)
CCCUUCUUGUUUACAUGAATT against SLC25A43	0 (inactive)
UGCUCUACUUCUUAAGUGATT against STARD8	-0.135 (inactive)
GGCUACAAUUUAAGACGAUTT against TNR	0.498 (inactive)
CAUUCAUCUCAAUAAUUGATT against IL5RA	-0.357 (inactive)
CAAGGUAGCUCAGCACUGATT against PEX6	-0.281 (inactive)
GAGCAAGACUUCUACGUGATT against SERPINA5	-1.01 (active)
CUGUUGAGGUUGUUAUUGATT against GABPA	1.43 (active)
GCAUCUGAAGACUCAGGCATT against TAZ	0.0549 (inactive)
